High-throughput results deposited in PubChem BioAssay by several laboratories.
Anthrax LF prot: Bacillus anthracis LF protease inhibitors, primary screen, biochemical, multiplex microsphere, MLPCN library. Lethal factor (Bacillus anthracis), P15917. multiplex microsphere protease cleavage assay. inhibition, % at 10 µM. hit rate 0.12% among 360,000. AID 588501, 2011
Target sequence (P15917 whole entry, looked up): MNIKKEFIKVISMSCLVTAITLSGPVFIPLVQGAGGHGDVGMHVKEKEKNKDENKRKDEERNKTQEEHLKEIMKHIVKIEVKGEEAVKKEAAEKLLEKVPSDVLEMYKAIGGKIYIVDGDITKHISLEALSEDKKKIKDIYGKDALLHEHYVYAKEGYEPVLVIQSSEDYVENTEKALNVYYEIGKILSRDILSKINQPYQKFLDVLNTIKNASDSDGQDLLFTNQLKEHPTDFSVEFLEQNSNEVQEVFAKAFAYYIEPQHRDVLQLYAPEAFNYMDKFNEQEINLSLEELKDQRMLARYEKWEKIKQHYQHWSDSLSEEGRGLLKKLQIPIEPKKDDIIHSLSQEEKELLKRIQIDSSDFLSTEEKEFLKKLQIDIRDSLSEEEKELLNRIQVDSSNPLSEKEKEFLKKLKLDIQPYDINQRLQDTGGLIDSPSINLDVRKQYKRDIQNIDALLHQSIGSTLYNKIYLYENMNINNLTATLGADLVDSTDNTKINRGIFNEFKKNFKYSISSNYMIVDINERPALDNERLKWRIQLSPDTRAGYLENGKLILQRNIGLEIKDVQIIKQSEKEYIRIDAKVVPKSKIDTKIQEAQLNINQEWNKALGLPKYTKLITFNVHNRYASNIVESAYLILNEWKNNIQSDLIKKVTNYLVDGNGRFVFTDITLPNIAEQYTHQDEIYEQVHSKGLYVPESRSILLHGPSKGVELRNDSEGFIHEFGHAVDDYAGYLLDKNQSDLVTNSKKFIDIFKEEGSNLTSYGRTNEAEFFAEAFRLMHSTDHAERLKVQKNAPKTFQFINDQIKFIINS
BH1578 lux ind: inducers of Vibrio cholerae quorum light production without autoinducers, primary screen, BH1578 luxS cqsA deficient, single point | V. cholerae BH1578 lux reporter, luminescence, 6 h | activation, % at 18.7 µM | hit rate 0.16% among 350,000; in the data active means activation mostly above about 9.7%, no sharp cut-off; inconclusive means no clear call, values can overlap the other calls; inactive means mostly below about 3.7%
BoNT-F LC inh: BoNT/F light chain protease inhibitors, primary screen, biochemical, flow cytometry, MLPCN library. Multiplex microsphere protease cleavage assay. inhibition, % at 10 µM. hit rate 0.22% among 360,000. Botulinum neurotoxin type F light chain protease (Clostridium botulinum). AID 588497, 2011; in the data active means inhibition above about 35%, passing the limit was not always enough; inconclusive means no clear call, values can overlap the other calls
BoNT-A LC inh2: BoNT/A light chain protease inhibitors, primary screen, biochemical, flow cytometry, MLPCN library | Botulinum neurotoxin type A light chain protease (Clostridium botulinum A str. ATCC 3502) | hit rate 0.17% among 360,000 | inhibition, % at 10 µM | multiplex microsphere protease substrate cleavage
BJeLR viability: MLPCN primary cell-based screen for lethality selective to Ras in HRASV12 cells | BJeLR (HRASV12) viability, CellTiter-Glo ATP luminescence, 48 h | inhibition, % (test concentration not listed) | hit rate 0.17% among 300,000; in the data active means inhibition above about 50%; inconclusive means no clear call, values can overlap the other calls
Bead autofluor: compound fluorescence in toxin protease inhibitor counterscreen; compound autofluorescence counterscreen, microsphere flow cytometry; hits give high values; fluorescence intensity (concentration not given with the values); hit rate 3.1% among 360,000; in the data active means fluorescence intensity above about 16000; inconclusive means no clear call, values can overlap the other calls
Of the large screens only hits and unclear results are named; the others gave an inactive call; ! = not active in a repeat. Most compounds without a hit are left out; they make up all but 3.7% or so of the library. Unless noted, no stated cut-off is given here; in the data, active means inhibition above about 30%; inconclusive means no clear call, values can overlap the other calls; inactive means below that.

Cc1ccc(NS(=O)(=O)c2ccc3c(c2)oc(=O)n3C)cc1C	none
COc1ccc2occ(C(=O)c3cccs3)c2c1	Bead autofluor 24929
C[C@H](CO)N1C[C@H](C)[C@@H](CN(C)S(=O)(=O)c2cccs2)Oc2c(NC(=O)C3CC3)cccc2C1=O	none (no result: BJeLR viability)
CC1(C)OC(=O)C(=CNc2ccccc2)C(=O)O1	Bead autofluor 18882
COc1ccc(Cl)c(NC(=O)Nc2c(C)n(-c3ccccc3)c(=O)n2C)c1	none
CCOC(=O)c1c(-n2c(C)cc(C=C3C(=O)NC(=S)NC3=O)c2C)sc2c1CCCC2	Anthrax LF prot 38, BoNT-A LC inh2 36
N#C/C(N=Nc1ccccc1O)=N\Nc1ccccc1O	BJeLR viability 56.0
COC(=O)c1ccccc1NC(=O)CSc1nnc(C(C)NC(=O)c2ccc(Cl)cc2Cl)n1C (configuration not stated)	Bead autofluor 22829
CC(C)N(C)C1CCN(C(=O)Nc2ccc(Cl)cc2)CC1	Bead autofluor 23132
CCOC(=O)/C(C(N)=NCC(C)C)=C(/O)c1ccccc1	none
Cc1cc(Br)cn2c(Cc3ccsc3)c(C3CCCCC3)nc12	none (no result: BH1578 lux ind, BJeLR viability)
CCOC(=O)c1cnc2c(cnn2C)c1NCCC(O)C(F)(F)F (configuration not stated)	Bead autofluor 21233
Cc1cc(C(=O)CSc2nc3ccccc3[nH]2)c(C)n1CC1CCCO1 (configuration not stated)	Bead autofluor 17964
CCCCNC(=O)C1(C)CCN1C(=O)c1cccc2c1OCCO2 (configuration not stated)	none (no result: BJeLR viability)
COc1cc(/C=C(\C#N)c2nc3ccc(C)cc3[nH]2)c([N+](=O)[O-])cc1OC	none
CCOc1ccc(Nc2oc(-c3ccco3)nc2C#N)cc1	none
Cc1ccc(CNC(=O)Nc2nnc([C@@H]3C[C@H](O)[C@@H](CO)O3)s2)cc1	none (no result: BJeLR viability)
O=C(Nc1nccc(-c2cccs2)n1)c1ccccc1Cl	Bead autofluor 19543
CC1=C(C(=O)N2CCOCC2)CC(CC(=O)NC2CCCCC2)C(=O)N1Cc1ccc(F)cc1 (configuration not stated)	none (no result: BJeLR viability)
CCc1nc2ccc(C(=O)Nc3cccc(NS(C)(=O)=O)c3)cn2c1N(C)Cc1nccn1C	none (no result: BJeLR viability)
CCCCCCN1C[C@@H](n2cc(C3CC3)nn2)[C@H](O)C[C@@H]1c1ccc(OC)cc1	none (no result: BJeLR viability)
CC(=O)Nc1cccc(-c2ccnc3c2CC(C(=O)NCCC(F)(F)F)O3)c1 (configuration not stated)	none (no result: BJeLR viability)
CC(C)Cc1ccc(C(C)C(=O)N2CCOCC2)cc1 (configuration not stated)	BoNT-A LC inh2 inconclusive, Bead autofluor 22712
O=C(O)CN1C(=O)C2(OCCCO2)c2ccccc21	Bead autofluor 23379
CC(=O)C(=Cc1cccc(C#N)c1)C(=O)c1ccccc1	none (no result: BH1578 lux ind, BJeLR viability)
O=C(Nc1ccc(F)cc1)Nc1ccc(Cl)cn1	Bead autofluor 18496
NC(Cc1ccccc1)c1csc(NC(=O)c2cccc(OC(F)(F)F)c2)n1 (configuration not stated)	none (no result: BJeLR viability)
COc1cccc(CNC(=O)CSc2nc3c(oc4ccccc43)c(=O)n2CC2CCCO2)c1 (configuration not stated)	none
CC(C)(C(=O)c1ccccc1)/[N+]([O-])=C/c1ccc(F)cc1	none
OC(c1ccccc1)(c1ccccc1)C1CCN(CCCOc2ccc3c(c2)CCCC3)CC1	none (no result: BH1578 lux ind, BJeLR viability)
COc1ccc(-c2ccc(=O)[nH]n2)cc1	Bead autofluor 20511
O=S(=O)(CCSc1ccccn1)c1nc2ccccc2s1	Bead autofluor 23137
CCCCCC(=O)Nc1c(-c2ccc(OC)cc2)c(=O)c2ccccc2n1C	Bead autofluor 21066
CCOc1cc(NC(=S)Nc2cccc(OC)c2)c(OCC)cc1NC(=O)C1CC1	Bead autofluor 23099
COc1ccc([C@@H]2CC(=O)[C@@H]3CN(S(=O)(=O)c4ccc(C)cc4)[C@H](c4cccc(Cl)c4)C[C@@H]3N2S(=O)(=O)c2ccccc2)cc1	none (no result: BH1578 lux ind, BJeLR viability)
CCOC(=O)C(c1nc2ccccc2[nH]1)n1c(-c2ccccn2)nc2ccccc21 (configuration not stated)	none (no result: BH1578 lux ind, BJeLR viability)
CCc1cc(C(=O)NCC(c2ccc(OC)cc2)N2CCOCC2)sc1C (configuration not stated)	Anthrax LF prot inconclusive, BoNT-F LC inh inconclusive, BoNT-A LC inh2 inconclusive, Bead autofluor inconclusive (no result: BJeLR viability)
Cc1cc(C)n(C(=O)c2c([N+](=O)[O-])c(C)nn2C)n1	Bead autofluor 24146
CCN1/C(=C/C(C)=O)Sc2ccc(OC)cc21	none
COc1ccc(-c2oc3c4c2C(=O)OCCOC4CCC3)cc1 (configuration not stated)	none (no result: BH1578 lux ind, BJeLR viability)
C=CCC(=O)OCCCCCCOc1ccc(C(=O)O)cc1	none
c1ccc(-c2csc(-n3cnnn3)n2)cc1	Bead autofluor 21991
COc1ccc(-c2csc(NC(=O)c3ccc(S(=O)(=O)N4CCc5ccccc5C4)cc3)n2)cc1	none
COc1cccc(NC(=O)c2oc3ccccc3c2NC(=O)C2CC2)c1	BoNT-A LC inh2 inconclusive, Bead autofluor 24287
CCN(c1ccccc1)S(=O)(=O)c1cc(C(=O)NCC(c2ccc(OC)cc2)N(C)C)ccc1C (configuration not stated)	none (no result: BJeLR viability)
COc1c(F)c(F)c(C(=O)O)c(Nc2ccc(C)cc2)c1F	Bead autofluor 22057
CCN(CC)C1=CC2=CC(=C(C#N)C#N)CCC2CC1 (configuration not stated)	BoNT-F LC inh 61.8, Bead autofluor 39639 (no result: BJeLR viability)
Cc1cc(C)c(C#N)c(Nc2ccccc2F)n1	none
CC1(C)CC(=O)C(C=NCCN2CCN(CCc3ccccc3)CC2)=C(O)C1	Bead autofluor 20820
CCN(CC)c1ccc(NC(=O)Cn2nnc(-c3cccc(OC)c3OC)n2)c(C)c1	Bead autofluor 20991
CC(C)CNC(=O)C1C2C=CC(C2)C1C(=O)O (configuration not stated)	BoNT-A LC inh2 inconclusive, Bead autofluor 20356
CCOc1ccc(C(CC(=O)O)NC(=O)c2ccco2)cc1 (configuration not stated)	BoNT-A LC inh2 inconclusive, Bead autofluor 19729
Cc1nn(Cc2ccccc2)c(C)c1NC(=O)c1cc(-c2ccc3c(c2)OCO3)on1	BoNT-A LC inh2 inconclusive, Bead autofluor 16514
Cc1ccc(-c2nc(N/N=C/c3ccccc3[N+](=O)[O-])c3ccccc3n2)cc1	Bead autofluor 16971
O=C(NCC1CC1)c1cccc2c1C(=O)c1ccc(N3CCCC3)cc1S2(=O)=O	none (no result: BJeLR viability)
O=C(CCC1CCCCC1)Nc1ccccc1-c1ccccc1	BoNT-A LC inh2 inconclusive, Bead autofluor 21102
CCCN=C(N)/C(C(=O)OCC)=C(\O)c1ccc(OC)cc1	Bead autofluor 21368
COCCCN=CC1=C(O)CC(C)(C)CC1=O	BoNT-A LC inh2 inconclusive, Bead autofluor 23898
CCC(CC)C(=O)N(C)c1c(C)nc2c(OCc3ccc(C(F)(F)F)cc3)cccn12	none (no result: BJeLR viability)
COc1cccc(Nc2nc3ccccc3nc2NS(=O)(=O)c2cccs2)c1	BoNT-A LC inh2 inconclusive, Bead autofluor 22498
